Bioassay records from PubChem.
AF4-AF9 inh: inhibitors of AF4 peptide binding to AF9, primary screen, biochemical, AlphaScreen, biotin-AF4 peptide, FLAG-AF9, single point; 350,000 compounds, 0.47% hits; inhibition, % at 10 µM; Protein AF-9 (Homo sapiens), P42568;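 active = every replicate reaching a set inhibition limit, whatever the replicate mean, cut at about 25% in these data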
NSD2 inh: NSD2 histone methyltransferase inhibitors, primary screen, biochemical, AlphaScreen, single concentration, set 2 | 310,000 compounds, 0.54% hits | inhibition, % at 12.5 µM | NSD2 peptide methylation, 120 min | Histone-lysine N-methyltransferase NSD2 (Homo sapiens), O96028; in the data active = inhibition above about 50%
INS-1E GSIS act: GLuc luminescence reporter in INS-1E cells, primary screen for activators of glucose-dependent secretion of insulin | INS-1E GLuc reporter insulin secretion, 2-3 h | activation, % at 16.6 µM | 370,000 compounds, 0.61% hits | AID 743287, 2014;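 active = lowest replicate activation of at least 40%, so every replicate reaches that level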
PGC1a acetyl inh: inhibitors of PGC1a acetylation signal, primary screen, cell-based, U2OS, AlphaScreen, inhibitor mode; AlphaScreen anti-acetyl-lysine; with virally co-expressed GCN5 acetyltransferase; inhibition, % at 15.6 µM; 350,000 compounds, 0.17% hits; AID 651687, 2012;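 active = every replicate shows inhibition of at least 40%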
HIV Env fusion: inhibitors of HIV-1 Env-driven cell-cell fusion, primary screen, HeLa-JRFL effector, CEM21 target cells, luciferase; inhibition, % at 12.3 µM; 360,000 compounds, 1.1% hits; AID 651610, 2012;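 active = mean replicate inhibition score of at least 50 and every replicate individually at or above 50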
AlphaScreen art: AlphaScreen signal interference with preloaded methylated product, dose response, artefact control for NSD2 inhibitor project, biochemical, cherry-picked samples; shares compounds with NSD2 inh; AlphaScreen artifact counterscreen, preloaded methylated H4 peptide; AC35, µM (doses to about 10 µM); 1,500 compounds, 9.4% hits; call rule not given here
Numbers stand for hits. Shown are actives, neighbours in structure and some others; about 2.1% of the full set was active somewhere.

For CCOC(=O)C1=CCN(S(=O)(=O)c2ccccc2F)C1c1cccc(Br)c1 (centres undefined) the results were AF4-AF9 inh inactive, INS-1E GSIS act inactive, PGC1a acetyl inh inactive and HIV Env fusion inactive.
`Cc1ccc(/C=C2/SC(=S)N(C3CCCCC3)C2=O)o1` gave AF4-AF9 inh inactive, INS-1E GSIS act inactive, PGC1a acetyl inh inactive and HIV Env fusion inactive.
Screening Cc1cc(C(=O)COC(=O)c2n[nH]c3ccccc23)c(C)n1CC1CCCO1 (centres undefined) returned NSD2 inh inactive, INS-1E GSIS act inactive and PGC1a acetyl inh inactive.
Screening COc1ccc(OC)c(S(=O)(=O)NCCS(=O)(=O)N2CCN(c3ccccc3)CC2)c1 returned AF4-AF9 inh inactive, NSD2 inh inactive, INS-1E GSIS act inactive, PGC1a acetyl inh inactive and HIV Env fusion inactive.
COc1ccc(-c2c3c(nc4sc(C(=O)Nc5cc(C)on5)c(N)c24)CCC3)cc1 was read as NSD2 inh 52 and AlphaScreen art inactive.
For Cc1noc(C)c1S(=O)(=O)N(C)C[C@H]1Oc2ccc(NC(=O)NC3CCCCC3)cc2CC(=O)N([C@H](C)CO)C[C@@H]1C the results were AF4-AF9 inh inactive, INS-1E GSIS act inactive, PGC1a acetyl inh inactive and HIV Env fusion inactive.
`Cc1ccc(C)c(S(=O)(=O)N2CCN(C(=O)c3ccc4ccccc4n3)CC2)c1` gave AF4-AF9 inh inactive, NSD2 inh inactive and INS-1E GSIS act inactive.
Screening Cc1c(C(=O)N2CCN(c3ccc(F)cc3)CC2)sc2ncnc(N3CCN(c4ccccn4)CC3)c12 returned AF4-AF9 inh inactive, NSD2 inh 59, INS-1E GSIS act inactive, PGC1a acetyl inh inactive, HIV Env fusion inactive and AlphaScreen art inactive.
Cc1ccc(C(=O)Nc2ccc(Cl)cc2C(F)(F)F)c(Cl)c1 was read as AF4-AF9 inh inactive, NSD2 inh 187.9, PGC1a acetyl inh inactive, HIV Env fusion inactive and AlphaScreen art inactive.
Screening COc1ccc(C(C[N+](=O)[O-])c2c(C)[nH]n(-c3ccccc3)c2=O)cc1 (centres undefined) returned AF4-AF9 inh inactive, NSD2 inh 92.3, INS-1E GSIS act inactive, PGC1a acetyl inh inactive, HIV Env fusion inactive and AlphaScreen art inactive.
For Cc1ccc(CNC(=O)C2CCCN(c3nc4ccccc4o3)C2)cc1 (centres undefined) the results were AF4-AF9 inh inactive, INS-1E GSIS act inactive, PGC1a acetyl inh inactive and HIV Env fusion inactive.
CCN(CC)CCSc1nc(O)c(-c2ccccc2)c(=O)n1-c1ccccc1 was read as AF4-AF9 inh inactive, NSD2 inh inactive, INS-1E GSIS act inactive and HIV Env fusion inactive.
For COc1ccc(/C=N/NC(=O)c2cc(O)c(O)c(O)c2)cc1Cn1cc([N+](=O)[O-])cn1 the results were AF4-AF9 inh inactive, NSD2 inh 72.6, INS-1E GSIS act inactive, HIV Env fusion inactive and AlphaScreen art 8.63µM.
Cc1cc(-c2n[nH]c(=S)n2N=Cc2cccc(OCc3ccccc3)c2)n[nH]1 was read as NSD2 inh 62.6 and AlphaScreen art inactive.
Screening Cc1ccc(/C=C2/SC(=O)NC2=S)o1 returned NSD2 inh 177, PGC1a acetyl inh inactive and AlphaScreen art inactive.
Screening COCCn1c(-c2ccc(OC)cc2)nc2ccccc21 returned NSD2 inh inactive, INS-1E GSIS act inactive, PGC1a acetyl inh inactive and HIV Env fusion inactive.
Screening COc1cc2c(cc1OC)-c1nc3ccccc3c(=O)n1C(C)(C)C2 returned NSD2 inh inactive, PGC1a acetyl inh inactive and HIV Env fusion inactive.
For CCN(c1ccc(NC(=O)CSc2nnc3nc(C)cc(C)n23)cc1)C(C)C the results were NSD2 inh inactive and PGC1a acetyl inh inactive.
For C[n+]1cccc2c(Br)ccc([O-])c21 the results were AF4-AF9 inh inactive, NSD2 inh 104.3, PGC1a acetyl inh inactive, HIV Env fusion inactive and AlphaScreen art inactive.
For CS(=O)(=O)Nc1ccc(C(=O)NCCSC2CCCCC2)cc1 the results were AF4-AF9 inh inactive, NSD2 inh inactive and PGC1a acetyl inh inactive.
